Results taken from PubChem BioAssay AID591 (National Center for Advancing Translational Sciences (NCATS), 2007).
The whole screen tested about 59,000 compounds, of which about 60 (0.1%) were called active. The rule behind the calls is not given here. The list comes from a sample in which actives are over-represented; it also holds similar structures and randomly drawn compounds.

Test: qHTS Assay for Spectroscopic Profiling in A488 Spectral Region
Conditions: compound autofluorescence; max dye equivalency: Compound Type: qHTS ECL - SigmaAldrich, hits give high values unless noted; outcome: dye equivalency, Compound Type: qHTS ECL - MLSMR unless noted
How it was run: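 Compound autofluorescence was read in 100 mM Tris pH 8.0 after 15 min at room temperature, ex 480 nm/em 540 nm. Intensities were converted to A488 dye-equivalent concentration using an on-plate six-point A488 standard curve.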

outcome, inactive:
Cc1ccc(NC2=NC(c3ccccc3)n3c(nc(C)cc3=O)N2)cc1 (stereo unspecified) inactive [dye equivalency, Compound Type: qHTS ECL - DPISMR]
CCOC(=O)N1CCC(C(N)=O)CC1
ClC(Cl)(Cl)C(N1CCN(c2ccccc2)CC1)N1CCN(c2ccccc2)CC1 inactive [dye equivalency, Compound Type: qHTS ECL - NCI]
CCc1nc(C)cn1S(=O)(=O)c1cc(OC)c(C)cc1C
CCCc1cc(=O)[nH]c(SCc2ccc(C#N)cc2)n1 inactive [dye equivalency, Compound Type: qHTS ECL - DPISMR]
O=C(CCS(=O)(=O)c1cccc2nonc12)NCCc1ccccc1Cl
NC(=O)CSC1=Nc2ccccc2C2=NC(CCC(=O)NCc3ccc(F)cc3)C(=O)N12 (stereo unspecified) inactive [dye equivalency, Compound Type: qHTS ECL - DPISMR]
Cc1cnc(CNc2cc(-c3c(C)noc3C)ncn2)cn1 inactive [dye equivalency, Compound Type: qHTS ECL - Pharmacopeia]
CN(C)C(=O)c1ccc(-c2cncnc2Nc2ccccc2)cc1 inactive [dye equivalency, Compound Type: qHTS ECL - Pharmacopeia]
Cc1ccc(S(=O)(=O)Nc2ccccc2CNc2c(C)n(C)n(-c3ccccc3)c2=O)cc1
COc1ccc(-c2nc3cnc(Oc4ccccc4)nc3n(Cc3cccs3)c2=O)cc1 inactive [dye equivalency, Compound Type: qHTS ECL - Pharmacopeia]
CCOC(=O)c1cc2n(c1C)-c1ccccc1C2=O
COc1ccc(-c2nc3cnc(N(C)C)nc3n(Cc3cccs3)c2=O)cc1 inactive [dye equivalency, Compound Type: qHTS ECL - Pharmacopeia]
COCCn1c(=O)c(-c2cc(F)cc(F)c2)nc2cnc(N3CCNCC3)nc21 inactive [dye equivalency, Compound Type: qHTS ECL - Pharmacopeia]
COc1cccc(Cn2c(=O)c(CCc3ccccc3)nc3cnc(N(C)C)nc32)c1 inactive [dye equivalency, Compound Type: qHTS ECL - Pharmacopeia]
CC(Sc1sc(=S)sc1SC(C)C(=O)O)C(=O)O (stereo unspecified)
CCCC1C(c2ccccc2)C(C#N)(C#N)C2(C#N)CC1(N)NC2=O (stereo unspecified) inactive [dye equivalency, Compound Type: qHTS ECL - DPISMR]
Cc1c(C)c2cc3c4c(oc3c(C)c2oc1=O)CCCC4
CCNC(=O)CN(c1ccc(C)cc1)S(=O)(=O)c1ccc(SC)cc1
COC(=O)Cc1nc2ccccc2[nH]1 inactive [dye equivalency, Compound Type: qHTS ECL - DPISMR]
CCCN1C(=O)C(NS(=O)(=O)c2ccc(N)cc2)(C(F)(F)F)C(C(=O)OC)=C1C (stereo unspecified) inactive [dye equivalency, Compound Type: qHTS ECL - DPISMR]
Cc1nc2cnc(Oc3cccc(Cl)c3)nc2n(C2CC2)c1=O inactive [dye equivalency, Compound Type: qHTS ECL - Pharmacopeia]
CCOC(=O)c1[nH]c2ccccc2c1N=C(C)N(CC)CC
CCOc1cc(S(=O)(=O)NC2CC(C)(C)NC(C)(C)C2)ccc1F inactive [dye equivalency, Compound Type: qHTS ECL - DPISMR]
CN(C)c1cc2c(Nc3ccc4c(cnn4Cc4ccccc4)c3)ncnc2cn1 inactive [dye equivalency, Compound Type: qHTS ECL - SigmaAldrich]
CN1[C@H]2CC(OC(=O)[C@@H](CO)c3ccccc3)C[C@H]1[C@H]1O[C@H]12 (stereo partly specified) inactive [dye equivalency, Compound Type: qHTS ECL - Prestwick]
